A selection: hits, their analogues and other compounds. The true share with any hit is near 1.3%.
Phagocyt inh: inhibitors of macrophage phagocytosis | AID 1029 | actives 0.07% (n = 110,000) | J774A.1 macrophage IgG-bead phagocytosis, imaging | inhibition, % at 5 µM;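 active = inhibition above the mean of the plate negative controls plus 5 SD, cut at about 13% in these data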;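 note: phagocytic index as fraction of beads internalized from green versus red external bead signal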
GALR2 ag: agonists of human galanin receptor 2 (GALR2) | AID 803 | activation, % (concentration not given with the values) | GALR2-expressing cells, agonist activation read-out | actives 0.48% (n = 140,000); in the data active = activation above about 5%, passing the limit was not always enough
Target sequence (O43603 whole entry, looked up): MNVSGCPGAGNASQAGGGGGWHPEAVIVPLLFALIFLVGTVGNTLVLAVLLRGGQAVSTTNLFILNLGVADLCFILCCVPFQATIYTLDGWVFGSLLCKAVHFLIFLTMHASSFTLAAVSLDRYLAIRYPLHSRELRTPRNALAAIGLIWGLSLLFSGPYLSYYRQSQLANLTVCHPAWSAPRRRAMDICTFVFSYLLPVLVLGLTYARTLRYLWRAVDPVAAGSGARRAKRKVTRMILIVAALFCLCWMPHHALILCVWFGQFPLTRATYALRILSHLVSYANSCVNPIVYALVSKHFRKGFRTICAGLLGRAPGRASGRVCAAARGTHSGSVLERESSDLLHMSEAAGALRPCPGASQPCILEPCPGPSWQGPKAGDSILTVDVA
S1P2 ag: agonists of human S1P2 receptor; activation, % at 4.5 µM; S1P2-expressing cell line, agonist reporter read-out; actives 0.46% (n = 97,000); in the data active = activation above about 16%
S1P2 antag: antagonists of human S1P2 receptor; actives 0.21% (n = 97,000); cell-based S1P2 antagonist assay, inhibition at 5 uM; AID 736; O95136; inhibition, % at 5 µM; in the data active = inhibition above about 45%;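 note: CRE beta-lactamase reporter cells expressing human S1P2 stimulated with S1P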
GALR2 antag: blocks the human galanin receptor 2; AID 828; O43603; GALR2-expressing cells, antagonist mode; actives 0.39% (n = 140,000); inhibition, % at 4 µM;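 note: cells stimulated with galanin 1-16 at roughly its EC80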
GALR2 ant conf: GALR2 (human) antagonism confirmed; shares compounds with GALR2 antag; GALR2-expressing cells, antagonist mode, inhibition; inhibition, % at 4 µM; actives 60% (n = 480); AID 866;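 note: cells stimulated with galanin at about its EC80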
BLA inh counter: counter-screen for GALR2 antagonists: beta-lactamase reporter inhibitors; shares compounds with GALR2 antag; CHO NFAT-BLA reporter, beta-lactamase FRET, thapsigargin-stimulated; inhibition, % at 4.2 µM; actives 36% (n = 480);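 active = inhibition above the mean inhibition across tested compounds plus 3 SD, cut at about 27% in these data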
A number is an active result; – = inactive; · = not tested or not shown. Cut-off read from the data, not from the text of the source, unless noted: active = inhibition above about 27%; inactive = the rest.

SMILES	Phagocyt inh	GALR2 ag	S1P2 ag	S1P2 antag	GALR2 antag	GALR2 ant conf	BLA inh counter
Cc1cccn2c(=O)c3cc(C(=O)NCC4CCCO4)c(=N)n(Cc4cccnc4)c3nc12 (stereo not given)	–	–	·	·	–	·	·
Clc1ccc(OCCN2CCN(c3ncnc4sccc34)CC2)cc1	–	–	·	·	40	49	–
CC(=O)N(Cc1ccco1)c1nc(C(=O)Nc2ccc(Cl)cc2)c(C)s1	–	–	·	·	–	·	·
Cc1ccccc1N1CCN(c2ccc(NC(=O)C3CCCCC3C(=O)O)cc2)CC1 (stereo not given)	–	–	·	·	–	·	·
CNc1nc2cc([N+](=O)[O-])c([N+](=O)[O-])cc2nc1NC	–	–	·	·	54	65	–
CC(=O)Nc1ccc(NC(=O)CSC2=NCCS2)cc1	–	–	–	–	–	·	·
COc1ccccc1N1CCN(C2CCN(S(=O)(=O)c3ccc4ccccc4c3)CC2)CC1	–	–	–	–	–	·	·
C#CC(=O)N(c1cccc(OC)c1)C(C(=O)NC1CCCC1)c1cccs1 (stereo not given)	47	–	–	–	62	72	58
O=C(Nc1ccccc1C(=O)N/N=C/c1ccco1)c1ccc(F)cc1	–	–	·	·	–	·	·
CC(=O)C(=Nc1ccccc1Cl)NNc1ccc(Cl)cc1	·	–	–	–	28	–	–
CCC(=O)Nc1ccccc1C(=O)C(=O)Nc1ccccc1	–	–	·	·	–	·	·
Cc1ccn2c(Nc3ccc4c(c3)OCO4)c(-c3ccccn3)nc2c1	–	–	·	·	30	–	–
O=C(Nc1ccccc1)N1CCc2ccccc21	·	–	–	–	–	·	·
COc1ccc2[nH]c(-c3ccc(C)cc3)cc(=O)c2c1	·	–	·	·	–	·	·
CCOC(=O)N1CCC(N2C(=O)c3ccc(C(=O)Nc4ccc(F)cc4F)cc3C2=O)CC1	–	–	·	·	28	–	–
COc1nc(OC)nc(Oc2ccc([N+](=O)[O-])cc2Cl)n1	–	–	·	·	–	·	·
COC(=O)c1cn[nH]c1NC(=S)Nc1ccc(C)cc1Cl	–	–	–	–	–	·	·
COc1cc(CSc2nnnn2-c2ccc(C)cc2)cc(OC)c1OC	–	–	·	·	43	41	–
Cc1cc(C(=O)CSc2nc3ccccc3[nH]2)c(C)n1Cc1ccco1	·	–	·	·	–	·	·
C=CCN(CC=C)S(=O)(=O)c1ccc2nc(NC(=O)C3CCCO3)sc2c1 (stereo not given)	–	–	·	·	–	·	·
O=C(CSc1nnc(CNC(=O)C23CC4CC(CC(C4)C2)C3)n1-c1ccccc1)Nc1ccccc1	–	–	·	·	–	·	·
CCC(C)(C(=O)NC1CCCC1)N(Cc1cccs1)C(=O)c1ccc2c(c1)OCO2 (stereo not given)	–	–	·	·	–	·	·
COc1ccc(N(C(=O)Cc2cccs2)C(C(=O)NC2CCCCC2)c2cccn2C)cc1OC (stereo not given)	·	–	–	–	–	·	·
CSc1cc(-c2ccccc2)n(Cc2c(Cl)cccc2Cl)c(=O)c1C#N	–	–	–	–	–	·	·
Cc1ccc(N(NC(=O)C(O)(c2ccccc2)c2ccccc2)C(=O)CCl)cc1	–	–	·	·	48	37	56
SMILES	Phagocyt inh	GALR2 ag	S1P2 ag	S1P2 antag	GALR2 antag	GALR2 ant conf	BLA inh counter
O=C(c1cc2ccccc2o1)N1CCN(c2ccccc2Cl)CC1	–	–	–	–	–	·	·
Cc1ccccc1NC(=O)c1sc(NC(=O)COc2ccccc2)c(C#N)c1C	–	–	·	·	–	·	·
O=C1C=CC(=O)N1CCCCCCN1C(=O)C=CC1=O	–	–	·	·	86	78	95
Cc1c(C(=O)Nc2cccc(Cl)c2)c2ccccn2c1CCc1ccncc1	–	–	·	·	33	–	–
N#Cc1cc2c(nc1SCc1nc3ccccc3[nH]1)CCC2	–	–	–	–	28	30	–
O=C(OCc1cnc(Cl)s1)c1ccccc1Cl	·	–	–	–	–	·	·
COc1ccc(C(=O)Cc2nnc(C)s2)cc1	–	–	·	·	–	·	·
O=C(OCn1ncc(Br)c(Br)c1=O)c1ccc(F)cc1	–	–	–	54	79	92	95
Cn1c(SCC(=O)Nc2ccc3cn[nH]c3c2)nnc1-c1cccs1	–	–	–	–	30	–	–
CCCCCOc1ccc(CSC(=N)N)cc1[N+](=O)[O-]	–	–	–	–	–	·	·
C#CC(=O)N(c1ccc(OC)c(OC)c1)C(C(=O)NC1CCCC1)c1cccs1 (stereo not given)	–	–	–	–	41	54	51
CCOC(=O)C(=Cc1cc(=O)c(OC)co1)C(=O)OCC	–	–	·	·	41	67	58
CCCCOc1ccc(Br)cc1CSC(=N)N	–	–	·	·	36	37	66

Bioassay records from PubChem BioAssay.
